Results published in article PMC5540273 (PLoS ONE, 2017).

Columns and labels:
Details in all cases: concentration: 1 μM, replicates: in singlicate; n = 1
RIOK1 = tested on: RIOK1
RIOK2 = tested on: RIOK2
RIOK3 = tested on: RIOK3
RIPK1 = tested on: RIPK1
RIPK2 = tested on: RIPK2
RIPK4 = tested on: RIPK4
RIPK5 = tested on: RIPK5
ROCK1 = tested on: ROCK1
ROCK2 = tested on: ROCK2
ROS1 = tested on: ROS1
[1] = tested on: RPS6KA4(Kin.Dom.1-N-terminal)
[2] = tested on: RPS6KA4(Kin.Dom.2-C-terminal)
[3] = tested on: RPS6KA5(Kin.Dom.1-N-terminal)
[4] = tested on: RPS6KA5(Kin.Dom.2-C-terminal)
[5] = tested on: T1, RSK1(Kin.Dom.1-N-terminal)
T1 construct: gene RPS6KA1

[6] = tested on: T2, RSK1(Kin.Dom.2-C-terminal)
T2 construct: gene RPS6KA1

[7] = tested on: T3, RSK2(Kin.Dom.1-N-terminal)
T3 construct: gene RPS6KA3

[8] = tested on: T4, RSK2(Kin.Dom.2-C-terminal)
T4 construct: gene RPS6KA3

[9] = tested on: T5, RSK3(Kin.Dom.1-N-terminal)
T5 construct: gene RPS6KA2

[10] = tested on: T6, RSK3(Kin.Dom.2-C-terminal)
T6 construct: gene RPS6KA2
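Further: KINOMEscan kinase panel screen.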

Row | SMILES | %Inh (RIOK1) | %Inh (RIOK2) | %Inh (RIOK3) | %Inh (RIPK1) | %Inh (RIPK2) | %Inh (RIPK4) | %Inh (RIPK5) | %Inh (ROCK1) | %Inh (ROCK2) | %Inh (ROS1) | %Inh [1] | %Inh [2] | %Inh [3] | %Inh [4] | %Inh [5] | %Inh [6] | %Inh [7] | %Inh [8] | %Inh [9] | %Inh [10]
1 | Cc1cccc(Nc2nc(NCCN)ncc2C(N)=O)c1 [GSK1292139] | 89% | 3% | 90.2% | 20% | 0% | 81% | 14% | 82% | 81% | 19% | 12% | 0% | 0% | 29% | 20% | 31% | 46% | 7% | 18% | 1%
2 | c1ccc(Oc2ccc(Nc3ccnc4cc(-c5ccc(CN6CCCCC6)o5)ccc34)cc2)nc1 [GW567143] | 3% | 13% | 0% | 0% | 96.3% | 0% | 0% | 19% | 0% | 0% | 13% | 0% | 0% | 0% | 22% | 0% | 0% | 20% | 3% | 0%
3 | COc1ccc(C2=C(Nc3cccc(O)c3)C(=O)NC2=O)cc1 [SB-390766] | 22% | 0% | 0% | 0% | 32% | 10% | 0% | 18% | 19% | 0% | 0% | 0% | 2% | 0% | 32% | 0% | 24% | 96.4% | 3% | 21%
4 | COc1cccc(-c2nc(-c3ccccc3)[nH]c2-c2ccncc2)c1 [SB-610250] | 18% | 0% | 0% | 0% | 75% | 11% | 0% | 24% | 13% | 0% | 2% | 0% | 7% | 41% | 19% | 7% | 12% | 26% | 11% | 0%
5 | CN(c1ccc(NC(=O)Nc2cccc(Cl)c2)cc1)c1ccnc(N)n1.Cl [GW830707] | 0% | 0% | 0% | 0% | 1% | 5% | 0% | 53% | 35% | 12% | 21% | 0% | 4% | 0% | 0% | 0% | 0% | 0% | 0% | 0%
6 | Cc1ccc(C)c(NC(=O)Nc2ccc(C)c(-c3ccc(C(=O)Nc4ccncc4)cc3)c2)c1 [GSK1398473] | 38% | 48% | 0% | 42% | 8% | 11% | 7% | 0% | 0% | 0% | 37% | 0% | 4% | 14% | 0% | 0% | 37% | 18% | 27% | 3%
7 | CN(C)CCOc1ccc(-c2cc(-c3ccc(Cl)c(O)c3)c(-c3ccncc3)[nH]2)cc1.Cl.Cl [SB-684387] | 0% | 32% | 0% | 36% | 88% | 7% | 13% | 99.2% | 98.9% | 10% | 0% | 23% | 0% | 33% | 10% | 23% | 3% | 8% | 4% | 0%
8 | Cc1ccc(NC(=O)c2cccc(N3CCCCC3)c2)cc1-c1ccc(C(=O)NCC2CC2)cc1 [GSK1917008] | 34% | 15% | 0% | 13% | 6% | 29% | 0% | 2% | 0% | 6% | 28% | 0% | 33% | 8% | 18% | 1% | 15% | 21% | 12% | 5%
9 | O=C(O)C(F)(F)F.O=c1[nH]ccc2nc(N[C@@H]3CCNC3)nc(Nc3ccc4c(c3)S(=O)(=O)CC4)c12 [GSK2181306] | 98.9% | 60% | 92.9% | 0% | 9% | 96% | 94.4% | 99.7% | 99.7% | 29% | 91.8% | 100% | 62% | 95.4% | 97.8% | 78% | 97.6% | 31% | 91.3% | 87%
